IL-1B inflam inh – inhibitors of inflammasome signaling (IL-1 beta secretion) | THP-1 LPS/ATP IL-1B secretion, AlphaLISA, 16 h; stronger effect = lower value | activity change, % at 57.5 µM | hit rate 4.7% among 360,000 | AID 743279; in the data active means activity change below about -50%; inconclusive means mostly about -30% to -49%
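Secreted IL-1B measured by AlphaLISA bead assay after 16 h compound exposure of THP-1 cells; compounds (final up to 57.5 uM) added 1 h before LPS (250 ng/mL) and ATP (1.25 mM) stimulation; lower signal means less secretion.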
HT1080 IDH1KD tx – kills HT-1080 cells with IDH1 knockdown; HT-1080 IDH1 knockdown viability, ATP luminescence, 48 h; Potency, µM (highest dose often 46.1 µM), for inactives: top-dose activity, negative = toxicity, usual class: cytotoxic; hit rate 2% among 360,000; AID 686971;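 further: potency means the concentration at half of the fitted maximal effect; 0% = DMSO wells and -100% = cell-free medium wells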
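CellTiter-Glo luminescence after 48 h compound exposure at 37 degrees C of IDH1-knockdown HT-1080 cells in 5% FBS RPMI. %Activity scaled between DMSO wells and cell-free media wells, with curves fitted and assigned curve classes.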
HT1080NT lethal – kills 2HG-producing HT-1080-NT fibrosarcoma cells. HT-1080-NT fibrosarcoma viability, CellTiter-Glo ATP luminescence, 48 h. Potency, µM (titrated, usually from 46.1 µM), for inactives: top-dose activity, negative = less viability, usual class: cytotoxic. hit rate 1.6% among 360,000. AID 686970;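 further: NT is the 2HG producing partner of a matched IDH1 knockdown line; potency means the concentration at half of the fitted maximal effect; 0% = DMSO-treated cells and -100% = media-only wells without cells; nearly all actives have a fitted effect of over 55% in size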
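Viability of the 2HG-overproducing fibrosarcoma line after 48 hours of compound exposure at 37 degrees C was determined by luminescence with CellTiter-Glo, and concentration-effect curves were then fitted and categorized.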
TDP1 cell noCPT – qHTS for Inhibitors of human tyrosyl-DNA phosphodiesterase 1 (TDP1): qHTS in cells in absence of CPT; AID 686978, 2013; Potency, µM (top dose mostly 46.2 µM), for the others: at the top dose activity change, negative = growth inhibition, usual class: inhibitors; hit rate 15% among 420,000; DT40 Tdp1-/- hTDP1 cells, no CPT, ATP luminescence, 48 h; further: potency means the concentration at half of the fitted maximal effect; nearly all actives have a fitted effect of over 55% in size
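Seeded 400 DT40-hTDP1 cells/well (vehicle DMSO, no 20 nM CPT); pinned compounds; ≥48 hr at 37 °C; CellTiter-Glo luminescence as viability measure.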
TDP1 cell CPT – growth inhibition of DT40 Tdp1-/-;hTDP1 cells with camptothecin (screen for TDP1 inhibitors). Potency, µM (titrated, usually from 46.2 µM), without a hit: at the highest dose activity change, negative = growth inhibition, hits mostly inhibitors. hit rate 12% among 420,000. chicken DT40 Tdp1-/-;hTDP1 cells + 20 nM CPT, ATP luminescence, 48 h. AID 686979; further: potency means the concentration at half of the fitted maximal effect; nearly all actives have a fitted effect of over 55% in size
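Chicken DT40 Tdp1-/- cells complemented with human TDP1, 400 cells/well, exposed to compounds plus 20 nM camptothecin for at least 48 h at 37 C; viability read as ATP content by CellTiter-Glo luminescence.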
ELG1 DNA repair – blocks ELG1-dependent DNA repair in HEK293T cells; HEK293T ELG1-luciferase reporter, luminescence, 16 h; DNA damage induced by 5-fluorouridine; Potency, µM (highest dose often 46.1 µM), for the others: at the highest dose activity change, negative = inhibition, hits mostly inhibitors; hit rate 2.3% among 330,000; further: potency means the concentration at half of the fitted maximal effect; nearly all actives have a fitted effect of over 55% in size
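In this reporter screen, reduction of luminescence relative to DMSO vehicle indicated activity. Compounds and 5-fluorouridine were added together to 2,000 cells per well, incubated for 16 hr at 37 °C, then developed with ONE-Glo.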
An asterisk follows results filed as active; ? = inconclusive; . = not tested or not shown; [ ] = dose if it differs, or a comment. The list is not random: actives were taken first. Their share in the collection is about 19%. Unless noted, the call rests on the fitted dose curve; in most records, active means well fitted curve in the direction sought with a large enough effect; inconclusive means small, poorly fitted or top-dose-only effect, or another doubt; inactive means no such curve, though single readings can be large; an effect the other way counts as inactive or inconclusive. Unless noted, on the % scale 0 is the no-effect control and ±100 the full control effect.

SMILES | IL-1B inflam inh | HT1080 IDH1KD tx | HT1080NT lethal | TDP1 cell noCPT | TDP1 cell CPT | ELG1 DNA repair
Cc1cc(C)cc(NC(=O)C2C3C=CC4(O3)C2C(=O)N(CCN2CCCCC2)C4C(=O)NC2CCCCC2)c1 (stereo not given) | -11 | -1% | 1% | -23% | -4% | 0%
CC(=O)Cc1nsc(NC(=O)c2cccs2)n1 | 8 | -1% | -1% | 23µM* | ? | 28%
CCS(=O)(=O)c1nc(S(=O)(=O)c2ccc(C)cc2)c(NCCCn2ccnc2)s1 | -14 | 9% | 7% | 16% | 0% | ?
CC(=O)Nc1ccc(S(=O)(=O)N2CCN(S(=O)(=O)c3ccc(NC(C)=O)cc3)CC2)cc1 | 1 | 20% | 6% | -3% | -2% | 8%
O=C(CC1C(=O)NCCN1C(=O)Nc1ccc(C(F)(F)F)cc1)Nc1ccc(F)cc1 (stereo not given) | ? | -24% | -29% | ? | ? | 7%
COc1ccc(NC(=O)Cn2c(=O)oc3cc(S(=O)(=O)N4CCCC4)ccc32)cc1 | -9 | 6% | 0% | -20% | -18% | 15%
CC(C)c1nc2oc3c(NCc4cccnc4)ncnc3c2c2c1CCC2 | ? | -14% | -2% | ? | -26% | 8.2µM*
O=c1[nH]c(CSc2nnc3ccccn23)nc2cc(C(F)(F)F)ccc12 | . | . | . | . | . | -19%
O=C(COC(=O)c1ccc(Br)o1)Nc1cccc(S(=O)(=O)N2CCCCC2)c1 | -6 | -2% | 1% | -15% | -3% | 6%
COC(=O)c1[nH]c2cc(OC)c(OC)cc2c1/C=N/Nc1ccccc1 | -13 | -2% | -17% | 18µM* | ? | ?
O=c1c(-c2ccc(O)cc2)coc2cc(O)cc(O)c12 | -3 | -1% | -3% | 12µM* | 13µM* | ?
CCCc1cc(NCCCN2CCOCC2)n2c(nc3ccccc32)c1C#N | ? | 6% | 5% | 21µM* | 16µM* | ?
CCOC(=O)c1sc2ncnc(NCc3ccco3)c2c1C | 10 | -4% | -3% | ? | 18µM* | ?
CC(C)Cn1c(N)c(C(=O)COC(=O)c2cccnc2Cl)c(=O)n(C)c1=O | 21 | 9% | 7% | 10µM* | ? | -17%
Cc1ccc(C(C)C)c(OCC(=O)N2CCN(c3ncccn3)CC2)c1 | -9 | -5% | -3% | ? | -23% | 10%
Cn1c(=O)c2c(c3ccccc31)OC(=O)CC2c1ccccc1 (stereo not given) | . | . | . | -8% | -3% | .
CCCSc1nnc(NC(=O)Nc2ccc(F)cc2)s1 | -28 | 12µM* | ? | 21µM* | 21µM* | 18%
c1ccc(OCCN2CCN(C(c3ccccc3)c3ccccc3)CC2)cc1 | -22 | -14% | -13% | 15µM* | ? | ?
COc1cc2c(cc1OC)CN(C(=O)c1cccc(S(=O)(=O)N3CCc4ccccc43)c1)CC2 | ? | -29% | -2% | 16µM* | 21µM* | ?
CCCc1nc(SCC(=O)N2CCC(C)CC2)c2c(=O)n(C)c(=O)n(C)c2n1 | ? | 10% | 13% | 12µM* | 16µM* | ?
COc1cc([N+](=O)[O-])ccc1NC(=O)Nn1cnnc1 | 0 | -2% | 13% | 23% | 1% | 0%
O=C1NC[C@H](CC2CCCCC2)N(CCc2cccc3ccccc23)C1=O | -19 | -3% | -4% | 16µM* | ? | .
CC(=O)c1c[nH]c(C(=O)NCc2ccccc2Cl)c1 | 9 | 14% | 5% | -1% | 8% | 2%
Cc1cc(Cl)ccc1OCc1cc(=O)n2c3c(sc2n1)CCCC3 | . | . | . | 0% | 0% | .
Cc1ccc(N2CC(C(=O)OCC(=O)Nc3c(C)cccc3C)CC2=O)cc1 (stereo not given) | -8 | 11% | 16% | -5% | -10% | .
SMILES | IL-1B inflam inh | HT1080 IDH1KD tx | HT1080NT lethal | TDP1 cell noCPT | TDP1 cell CPT | ELG1 DNA repair
Fc1ccc(C2=NN(c3ccccc3)C(c3ccco3)C2)cc1 (stereo not given) | -5 | -13% | -14% | -23% | -7% | 0%
c1ccc(CNc2nc3ccccc3[nH]2)cc1 | -60* | -2%[9.24 µM] | ? | 18µM* | ? | ?
COc1cccc2c3c(c(C)nc12)CCN3c1ccccc1 | -93* | ? | ? | 15µM* | ? | 6%
COc1ccccc1Cn1c(CNS(=O)(=O)c2c(C)cc(C)cc2C)nc2cccnc21 | . | . | . | 16µM* | 16µM* | .
O=C(Cn1ncc(Cl)c(Cl)c1=O)N1CCN(Cc2ccccc2)CC1 | -3 | ? | ? | 3.3µM* | 3.3µM* | ?
COc1ccc(OC)c(S(=O)(=O)NCC(c2cccs2)N2CCc3ccccc3C2)c1 (stereo not given) | 3 | -12% | -11% | ? | 16µM* | 29%
Cc1ccc2c(c1)N(C(=O)CCC(=O)NC1CCCCCC1)CC(C)O2 (stereo not given) | -19 | 2% | 1% | ? | ? | 16%
C/C(=C(\CCO)SS/C(CCO)=C(\C)N(C=O)Cc1cnc(C)nc1N)N(C=O)Cc1cnc(C)nc1N | . | . | . | -6% | 3% | .
Cc1cc(C)cc(N(CC(=O)NCCc2ccc(Cl)cc2)S(=O)(=O)c2c(C)noc2C)c1 | . | . | . | 1% | -3% | .
Cc1ccc(NC(=O)Cn2c(=O)n(-c3ccc(CC(=O)NCC4CCCO4)cc3)c(=O)c3ccccc32)cc1 (stereo not given) | . | . | . | -1% | 5% | .
C#CC[N+](C)(C)CCCCCCCCCCCC | -88* | 12µM* | 10µM* | 0.65µM* | 1.3µM* | -26%
O=c1c(-c2cc(F)cc(F)c2)nc2cnc(N3CCOCC3)nc2n1Cc1ccc(F)cc1 | . | . | . | 20% | 9% | .
Cc1no[n+]([O-])c1COc1cccc(/C=N/Nc2nncn2N)c1 | -8 | 0% | -4% | -16% | ? | -22%
COC(=O)COc1ccc(S(=O)(=O)NCc2ccncc2)cc1 | 77 | -1% | -2% | 9.2µM* | 4.1µM* | ?
O=C(NCCN1CCOCC1)c1cc(Sc2ccc(F)cc2F)nc2ccccc12 | -14 | -21% | -7% | -30% | ? | ?
COc1ccc(O)c(/C=N/NC(=S)Nc2cccnc2)c1 | 144 | -22% | -29% | 18µM* | ? | ?
Cc1cccc(NC(=O)CCc2nc3sc4c(c3c(=O)[nH]2)CCCC4)c1 | 0 | -5% | -11% | ? | ? | 11%

Screening data from PubChem BioAssay.
